Only a selection was taken, and hits are over-represented in it overall.
mut p53 react – mutant p53 pathway re-activators, primary screen, cell-based, SW480, luciferase, single point, HTS | SW480 PUMA-promoter luciferase, p53 mutant reactivation | activation, % at 9.98 µM | 28,000 tested, 1.5% active; in the data active = activation above about 52%
STK33 inh – STK33 kinase inhibitors, primary screen, biochemical, luminescence, ADP-Glo, MBP substrate | Serine/threonine-protein kinase 33 (Homo sapiens), Q9BYT3 | inhibition, % at 12.5 µM | 27,000 tested, 0.44% active | AID 2322, 2010; in the data active = inhibition above about 20%
Target sequence (Q9BYT3 whole entry, looked up): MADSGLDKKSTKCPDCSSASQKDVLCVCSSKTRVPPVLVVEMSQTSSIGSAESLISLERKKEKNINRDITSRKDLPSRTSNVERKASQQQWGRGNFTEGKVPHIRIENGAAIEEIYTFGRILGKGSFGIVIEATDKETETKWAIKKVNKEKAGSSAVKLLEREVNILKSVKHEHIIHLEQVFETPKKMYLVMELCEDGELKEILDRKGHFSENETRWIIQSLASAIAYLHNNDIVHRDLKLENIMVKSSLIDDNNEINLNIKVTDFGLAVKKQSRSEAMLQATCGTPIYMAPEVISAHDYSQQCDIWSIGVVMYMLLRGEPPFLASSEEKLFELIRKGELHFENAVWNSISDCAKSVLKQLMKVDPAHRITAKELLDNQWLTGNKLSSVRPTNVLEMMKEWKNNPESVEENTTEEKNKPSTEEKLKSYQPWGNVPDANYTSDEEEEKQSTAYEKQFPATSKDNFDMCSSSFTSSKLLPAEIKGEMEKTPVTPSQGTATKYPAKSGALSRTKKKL
NOMO-1 viab – NOMO-1 AML cell viability reduction, primary screen, STK33 inhibitor project, CellTiter-Glo luminescence | 37,000 tested, 7.5% active | AID 2330, 2010 | inhibition, % (no concentration beside the values) | NOMO-1 AML viability, 72 h; in the data active = inhibition above about 80%
MITF inh – inhibitors of MITF, primary screen, MITF inhibitor project, cell-based, luminescence; inhibition, % (no concentration beside the values); AID 2240, 2010; 37,000 tested, 0.28% active; TRPM1 promoter luciferase, 24 h; in the data active = inhibition above about 85%;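 also: human melanocyte line stably carrying TRPM1 promoter luciferase reporter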
* hit, by the source's call; ? = inconclusive; nt = no result given.

SMILES	mut p53 react	STK33 inh	NOMO-1 viab	MITF inh
Cc1c(Cl)ccc2c(C(=O)Nc3ccc(S(=O)(=O)N4CCOCC4)cc3)cc(-c3cccnc3)nc12	-12	3	42	8
C[C@H](CO)N1C[C@H](C)[C@H](CN(C)Cc2ccc(C(=O)Nc3ccccc3N)cc2)Oc2ccc(NC(=O)c3ccncc3)cc2CC1=O	nt	nt	128*	5
CC(C)[C@H](N)C(=O)N[C@@H](Cc1c[nH]c2ccccc12)C(=O)O	-10	3	-22	-1
N#Cc1c(NC(=O)CSc2ncn[nH]2)sc2c1CCCCC2	-61	4	39	104*
C[C@@H]1CN([C@H](C)CO)C(=O)Cc2cc(NC(=O)Nc3ccccc3)ccc2O[C@@H]1CN(C)Cc1ccc(C(=O)Nc2ccccc2N)cc1	nt	nt	108*	-19
O=C(NC1CCN(Cc2ccccc2)CC1)c1ccc(NS(=O)(=O)c2cccs2)cc1	-19	nt	nt	nt
Cc1cc(C)c(C)c(S(=O)(=O)NCc2ccc(C(=O)Nc3ccncc3)cc2)c1C	-17	-7	103*	50
COc1ccc(NC(=O)Nc2cccc3c2O[C@@H](CN(C)Cc2ccc4c(c2)OCO4)[C@H](C)CN([C@@H](C)CO)C3=O)cc1	nt	nt	115*	30
COc1cc(O)cc(OC)c1OC	nt	1	107*	17
COC(=O)c1cc(C)sc1NC(=S)Nc1cnn(C)c1C(N)=O	3	-3	-9	-12
CCCc1c(C(=O)O)c(O)cc2c1C(=O)c1c(O)cccc1C2=O	-26	-2	57	8
N#Cc1sc2sc(C#N)c(-c3ccco3)c2c1N	nt	nt	47	18
COc1cc(O)c(C(=O)/C=C/c2ccc(OC)c(OC)c2)c(OC)c1	10	0	33	-35
Cc1cc(C)c(S(=O)(=O)N(C)CC(=O)Nc2cccc(C)c2C)c(C)c1	-4	-10	28	5
C[C@H]1CN([C@@H](C)CO)C(=O)c2cccc(NC(=O)c3ccc(-c4nccs4)cc3)c2O[C@H]1CN(C)Cc1ccc(-c2ccccc2)cc1	nt	nt	58	-5
C[C@@H]1CN([C@@H](C)CO)C(=O)c2cccc(NC(=O)Nc3ccc4c(c3)OCO4)c2O[C@H]1CN(C)Cc1ccc(C(F)(F)F)cc1	nt	nt	109*	50
COc1ccc(S(=O)(=O)Nc2ccc3c(c2)C(=O)N([C@H](C)CO)C[C@H](C)[C@H](CN(C)S(=O)(=O)c2ccc(Cl)cc2)OCCCC[C@@H](C)O3)cc1	nt	4	107*	21
CCCCC(=O)/C=C/n1c(=S)oc2ccccc21	nt	nt	133*	-5
C/C=C(\C)C(=O)O[C@H]1C=C(CO)C(=O)[C@H](OC(C)=O)[C@H]1C(C)C	nt	1	122*	48
CN(CC(=O)Nc1ccc(C(N)=O)cc1)S(=O)(=O)c1ccc(F)cc1	19	-3	18	-32
CC(C)(C)c1ccc(OCc2nnc(Sc3ccc([N+](=O)[O-])cn3)n2-c2ccccc2)cc1	4	0	109*	39
C=C1C(=O)O[C@@H]2/C=C(/C)[C@@H]3C/C=C(/C[C@@H](OC(=O)/C(=C/CO)CO)[C@@H]12)C[C@@](O)(C(C)C)C(=O)O3	nt	-4	107*	-28
COc1ccc(OC)c(NC(=O)COc2ccc(C(=O)Nc3cccc(C)c3C)cc2)c1	7	0	20	12
COc1ccc(OC)c(NC(=O)c2c(NC(=O)c3ccco3)sc3c2CCC3)c1	10	-3	0	-23
CC1C[C@@]23CC4C(C)(C)[C@@]5(C[C@]4(CN2C1=O)N(C)C3=O)C(=O)Nc1c5ccc2c1C(=O)CC(C)(C)O2 (some centres not stated)	nt	-2	118*	10
SMILES	mut p53 react	STK33 inh	NOMO-1 viab	MITF inh
O=C(Nc1ccccc1)Nc1ccc2nnsc2c1	nt	nt	83*	-20
C[C@H](CO)N1C[C@H](C)[C@H](CN(C)Cc2ccc(Cl)c(Cl)c2)Oc2ccc(NS(=O)(=O)c3ccc(F)cc3)cc2CC1=O	nt	11	107*	2
COCCOC(=O)N1C(=O)[C@@]2(c3ccccc31)[C@H](c1ccccc1OCCO)N1[C@H](c3ccccc3)[C@H](c3ccccc3)OC(=O)[C@H]1[C@@H]2C(=O)N1CCc2cc(OC)c(OC)cc2C1	nt	0	nt	nt
COc1ccc(NC(=O)Nc2ccc3c(c2)C(=O)N([C@@H](C)CO)C[C@@H](C)[C@H](CN(C)Cc2ccc(-c4ccccc4)cc2)O3)cc1	nt	0	97*	-10
Cn1c(=O)c2c(nc(NCC(O)c3ccccc3)n2Cc2ccc(F)cc2)n(C)c1=O (configuration not stated)	-28	1	95*	41
COc1ccc(NC(=O)Nc2cccc3c2O[C@H](CN(C)Cc2ccc4c(c2)OCO4)[C@H](C)CN([C@H](C)CO)C3=O)cc1	nt	nt	0	-41
CCC(C)CC(C)/C=C\C1OC2=C(C(=O)OC2(C)O)C(O)C1O (configuration not stated)	nt	-3	108*	?
C[C@H](CO)N1C[C@H](C)[C@H](CN(C)C(=O)Nc2ccccc2)Oc2ccc(NC(=O)Nc3ccc(C(F)(F)F)cc3)cc2C1=O	nt	nt	103*	45
C[C@H]1CN([C@@H](C)CO)C(=O)Cc2cc(NC(=O)Cc3ccccc3)ccc2O[C@H]1CN(C)Cc1ccc(Oc2ccccc2)cc1	nt	1	59	39
Cc1ccc2nc(-c3ccc(C)c(NC(=O)COc4ccc([N+](=O)[O-])cc4)c3)oc2c1	91*	1	10	-61
Fc1ccccc1OCCCCSc1ncccn1	31	-4	1	-92
NNC(=O)c1cc(COc2c(Cl)cccc2Cl)on1	10	nt	nt	nt
C[C@H]1CN([C@@H](C)CO)C(=O)c2cccc(NC(=O)CCCCCC(=O)Nc3ccccc3N)c2O[C@H]1CN(C)S(=O)(=O)c1ccccc1	nt	nt	65	-1
COc1ccc(CN(C)C[C@H]2Oc3ccc(NC(=O)Nc4ccc(OC)cc4)cc3C(=O)N([C@@H](C)CO)C[C@@H]2C)cc1	8	nt	13	-3
COc1ccc(C2=Nc3ccccc3SC(c3ccccc3)C2)cc1 (configuration not stated)	nt	nt	113*	-3
Cc1ccc(C(=O)Nc2cc3ccccc3oc2=O)cc1	nt	nt	139*	72
CC(O)CCCC1Cc2cccc(O)c2C(=O)O1 (configuration not stated)	nt	1	-6	1
CCOC(=O)CSc1nc(N)c2c3c(sc2n1)COC(C)(C)C3	-7	0	105*	-20
CCc1nc(-n2nnc3cc(C)c(C)cc32)c2c3c(sc2n1)CCCC3	nt	nt	32	33
COc1ccc(NC(=O)COc2ccc(C)c(C)c2)cc1NC(=O)c1ccco1	7	4	-4	-5
